# Results reported in the supplement of paper PMC6555819.
# Legend:
# Test in all cases: PBM binding z-score (relative to random genomic background probes); higher = stronger binding; sequences stand for … in GC…GCGATTGACAGCGTAGAATGAAGG
# [1] = test system: PPARg:RXRa IVT, anti-PPARg (NR concentration 270 nM, RXRa partner concentration 90 nM)
# Outline: (§1)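 On custom Agilent 4×180K arrays, double-stranded probes with 34-nt variable regions carried direct-repeat seeds, single-nucleotide variants, half-site ablations or random human genomic background. Ligand-free nuclear receptor dimers were applied for 1 h, and binding was read with antibodies against each partner (one per run). Binding z-scores come from regression-normalized fluorescence, with the random background probes as reference.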
# [2] = test system: PPARg DBDmut:RXRa IVT, anti-PPARg (DBD mutation: PPARg1 K132A/R137A, NR concentration 270 nM, RXRa partner concentration 90 nM)
# Outline: as §1
# [3] = test system: PPARg DBDmut IVT, anti-PPARg (DBD mutation: PPARg1 K132A/R137A, NR concentration 270 nM)
# Outline: as §1
# [4] = test system: PPARg homodimer (NR concentration 180 nM)
# Outline: as §1
# [5] = test system: PXR:RXRa (NR concentration 270 nM, RXRa partner concentration 90 nM)
# Outline: as §1
# [6] = test system: PXR homodimer (NR concentration 270 nM)
# Outline: as §1
# [7] = test system: RARa:RXR (NR concentration 270 nM, RXRa partner concentration 90 nM)
# Outline: as §1
# [8] = test system: RARa homodimer (NR concentration 270 nM)
# Outline: as §1
# [9] = test system: RARb:RXRa (NR concentration 270 nM, RXRa partner concentration 90 nM)
# Outline: as §1
# [10] = test system: RARb homodimer (NR concentration 270 nM)
# Outline: as §1
Sequence,PBM binding z-score [1],PBM binding z-score [2],PBM binding z-score [3],PBM binding z-score [4],PBM binding z-score [5],PBM binding z-score [6],PBM binding z-score [7],PBM binding z-score [8],PBM binding z-score [9],PBM binding z-score [10]
AGAATGAGGTTAAACGTAGATCAGGGAAGAAAGT,3.75,1.56,1.02,1.3,1.73,0.319,2.69,0.469,2.23,1.19
CGAACTAGGTCAAGGCCAGTGAATCTCCGCACGC,8.42,3.5,2.31,1.99,1.35,-0.029,2.32,0.0978,4.11,3.35
GCTGCTAGGTCAACTGATGGTCATCTAAAGCTCG,4.36,0.236,0.14,2.42,2.17,-0.491,3.74,0.102,4.32,3.66
AGAATGAGGTTAAGTTCAGGGAAACAGAATACAT,3.33,1.62,0.811,1.08,3.31,1.91,3.03,0.895,3.17,2.6
CATACAGGGTCGGCTAGGCCAGAGTAGGGACGGC,0.00635,-0.399,-0.0958,-0.0997,-0.0911,-0.146,0.408,-0.15,1.13,0.799
ATCGAAAGGTCGACCAGGTGAGTATACACCGTTT,2.15,0.944,0.642,1.28,2.8,0.258,3.62,0.621,3.98,2.97
AATACAAGGTCATCGTAGGCCAGAGTACGCACAG,4.7,0.979,1.37,2.81,4.87,2.13,4.63,1.33,5.15,4.19
ATCGAAAGGTCTAAGGTGAGTATACCCACCCGAA,1.2,0.696,0.446,0.384,0.515,0.247,1.35,0.59,1.53,1.08
TCTCGGAGGAAACGAAAGGTCAGAGCTCGACATC,0.961,-0.0511,-0.298,2.23,3.7,0.181,4.48,1.31,3.73,4.28
AAAACAGGGTCATCGTAGGCCAGAGTACGCACAG,5.24,4.19,2.83,6.6,5.51,0.625,5.95,0.959,4.44,3.68
ACTCGGATGACAAAGGTCAGAGCTACGCCAGTGA,2.58,0.403,0.346,3.31,3.68,0.135,4.51,1.18,4.12,3.9
CGTCCAAGGTCGAAGGTCAGTGAAGAGATGACGG,2.36,-0.273,-0.43,1.19,3.61,0.105,5.45,0.117,3.98,3.62
TCTCGGAGGACACAAAGGTCAGAGCTTTCCAGAG,2.39,-0.467,-0.672,2.65,4.46,3.76,4.59,1.37,4.22,4.77
TAGCCTAGGTCATGCGGGACAGTATAGTGTCGGC,3.2,0.574,0.484,1.45,1.82,-0.102,2.58,-0.0247,3.72,2.99
CGAACTAGGTCGTCCAGGACAGTGAATACATTGA,4.97,0.213,0.237,-0.545,0.256,-0.263,0.281,-0.365,1.14,0.392
CAAACTAGGTCACTAAAGGTCAAAGTCGAATGAC,8.98,4.79,2.9,5.36,6.84,2.87,7.45,3.41,5.53,5.66
CAGCATAGGTCAGGGCCAGTATAGGAGGAACGTT,1.1,-0.177,-0.223,1.42,1.36,0.189,2.17,0.463,3.89,3.19
AGTCAAAGTTGAGGACGAGGTAACGTAAAGCACG,0.639,0.307,-0.0552,0.137,0.261,-0.0592,0.951,0.0325,1.46,1.01
GGAACGAGGGCAAAGTTCATAGCATCTGTCGACG,6.1,0.354,-0.0901,3.42,5.81,4.46,6.65,0.559,4.01,3.75
TCTAGTTGGTCACGGAGGTCCCACACGACGGGTA,2.31,0.993,1.03,0.373,0.138,-0.319,0.243,0.299,1.57,1.32
ATCGAAAGGTCGACGCGGTGAGTATACACCGTTT,1.36,0.788,0.177,1.39,2.07,-0.368,3,0.192,3.72,2.45
AGTCAAAGTTCAGGACGAGGTAACGTTAAGCACG,1.92,0.603,0.235,2.35,3.11,1.65,2.78,0.838,4.3,3.3
CGAACAAGGTCATCCAGGACAGTGAATACATTGA,5.07,3.54,2.64,3.58,5.44,7.22,5.39,2.04,5.19,4
TCTGCTAGGTCAACGATGGTCAGTTAATCTGCTA,4.08,0.247,0.848,1.07,1.88,-0.482,2.17,-0.966,4.04,3.26

Sequence,PBM binding z-score [1],PBM binding z-score [2],PBM binding z-score [3],PBM binding z-score [4],PBM binding z-score [5],PBM binding z-score [6],PBM binding z-score [7],PBM binding z-score [8],PBM binding z-score [9],PBM binding z-score [10]
ATCTCTAGGTTAAGATAGTTCAGTGAATGCAAAT,3.25,1.33,1.32,1.36,3.05,0.756,1.53,2.08,2.01,1.9
AGAATGAGGTCATACGTAGATCAGGGAAGAAAGT,6.69,1.6,2.79,2.06,4.89,1.94,5.04,1.17,4.84,3.6
CCTACTGGACCAAGGTCATTGATCAGTCAAAGCA,2.23,0.0744,0.144,2.59,3.88,1.96,3.91,0.91,3.23,3.4
GATACAGGGTCAGCTACAGGCCAGAGTATGGAAA,2.25,0.112,-0.146,1.47,2.17,-0.273,3.3,0.244,4.02,2.99
CGTCCAAGGTCAAAGGTCAATGAAGAGATGACGG,6.01,0.925,0.0116,3.92,7.05,1.95,8.9,1.95,6.08,5.56
CCTTACGGGTCACTCCAGGTTATATCATCGGAGT,3.56,0.671,-0.354,1.62,5.16,0.444,3.62,0.321,3.69,3.31
CCTAGTTGTTCAGGAGGTCACACACCGGATATGA,2.97,1.15,0.86,3.91,4.18,2.15,4.4,2.25,3.62,4.15
TAGCCTAGGTCATGCGGCCCAGTATAGTGTCGGC,2.78,-0.45,-0.404,0.605,1.27,-0.926,2.1,-0.495,3.72,2.78
CGTCCAAAGTCAAAGGTCAGTGAAGAGATGACGG,2.41,0.349,0.905,3.27,3.97,0.811,5.61,1.11,4.53,4.29
AGAATGAGGTCATTAAGATCAGGGAATTGCGGTC,6.13,2.24,0.816,3.54,5.46,5.08,5.31,0.745,4.79,3.96
CCTACTGGGCCGTTCAGAGGTCATTGATCATATG,2.34,-0.522,-0.314,1.94,4.75,2.25,4.52,0.491,2.7,3.78
AGAATGGGGTTACCAAAGATCAGGGAAACGCTTG,4.08,1.57,1.15,1.96,3.04,0.0687,3.76,-0.368,2.18,1.08
TAGCCTAGGTCATACAGGGGCCAGTATAGAAAGC,2.89,0.2,-0.11,1.83,2.1,-0.101,3.56,0.204,3.91,3.38
CGTCCGAGGTCAAGGTCAGTGAAAGAGACTCGAA,5.07,0.688,-0.148,4.23,5.51,1.87,6.15,1.57,5.71,5.16
TATAAAGGGTCAAAGGCCAGAGTACGAATGTCGA,4.93,2.86,2.33,3.29,4.36,0.699,5.99,1.64,5.27,4.32
TCTTGTAGATCAATAGAAGTTAAGAAAGTGCGCT,0.217,0.211,1.07,0.551,0.615,0.29,0.734,0.368,0.0854,-0.511
TCTAGTTGGTCACGGAGGTCACAAACGACGGGTA,3.96,0.857,0.878,2.5,4.3,1.25,4.32,1.68,3.66,4.21
CAAACTAGGTCACAGTGGTCAAAGTCCGTGCGTA,9.05,2.06,1.68,2.21,2.03,-0.0834,2.51,0.000573,4.08,3.62
ATCGAAAGGTCGAAGGTGCGTATACCCACCCGAA,1.39,0.552,0.658,0.794,2.17,-0.19,3.01,0.303,3.68,2.42
CCTAGTGGGCCAAGGTCATTGATCAGTCAAAGCA,4.38,-0.821,-0.95,2.36,3.66,1.8,3.56,0.113,3.36,3.28
CGTCAAAGTTCAACTGAGGTAACGTAAAGCACGC,2.31,0.285,0.242,3.03,5.86,4.5,4.36,1.6,5.41,4.06
ATCGAAAGGTCAACGAGGTGAGTATACACCGTTT,5.68,2.78,3.38,5.17,6,5.16,6.61,3.85,,5.51
ATCGAAAGGTCCAAGGTGAGTATACCCACCCGAA,0.666,0.0343,0.185,0.369,0.0935,-0.107,0.511,0.706,1.49,0.938
GCTGCGAGGTCAACTGATGGTCAGCTAAAGCTCG,4.26,0.48,-0.29,3.57,5.49,0.673,5.93,0.38,,4.83
